The panel holds about 83,000 compounds, 20% with a hit somewhere; the sample as a whole holds those more often.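 The endpoint reported here, percent growth, reads 100 for growth as untreated, 0 for no net growth and -100 for all cells dead.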 Activity calls are given as the source filed them. How the source made its calls: active means growth percent below 10; inactive means the rest.
How the values were obtained:
Assay in all cases: NCI-60 one-dose screen, 48 h (100 = growth as untreated, 0 = no growth, -100 = all killed)
Conditions in all cases: 10 µM unless noted
T-47D breast = tested on: T-47D breast
BT-549 breast = tested on: BT-549 breast
SW-620 colon = tested on: SW-620 colon
MCF7 breast = tested on: MCF7 breast
HCT-116 colon = tested on: HCT-116 colon
HCC-2998 colon = tested on: HCC-2998 colon
KM12 colon = tested on: KM12 colon

Measured: growth

Cc1c2ccncc2c(C)c2c1c1ccccc1n2CCCCCC(=O)O
inactive: T-47D breast 86.5% | BT-549 breast 89.4% | SW-620 colon 82.4% | MCF7 breast 77.6% | HCT-116 colon 75.8% | HCC-2998 colon 104% | KM12 colon 82.3%

COc1ccc(CNc2ccc3nc(CCC4CCCCC4)[nH]c3c2)cc1
inactive: T-47D breast 41% | BT-549 breast 96.7% | SW-620 colon 75% | MCF7 breast 68.4% | HCT-116 colon 50.7% | HCC-2998 colon 30.8% | KM12 colon 79.8%

Nc1ccc(N)c2c1C(=O)c1cccc([N+](=O)[O-])c1C2=O
inactive: T-47D breast 38.2% | BT-549 breast 21.6% | SW-620 colon 51.5% | MCF7 breast 16.5% | HCT-116 colon 19.7%
active: HCC-2998 colon -60.6%

CN(C)CCOc1ccc(/C(=C(/CCCCCCCCCC[P+](c2ccccc2)(c2ccccc2)c2ccccc2)c2ccccc2)c2ccccc2)cc1
active: T-47D breast -56.2% | BT-549 breast -78.3% | SW-620 colon -85% | MCF7 breast -77.9% | HCT-116 colon -72% | HCC-2998 colon -83.9%

CCN1C(=O)N(CC)C2C1NN=c1s/c(=C3\C(=O)N(C)c4ccccc43)c(=O)n12 (centres undefined)
inactive: T-47D breast 18.5% | BT-549 breast 55.8% | SW-620 colon 28.3% | MCF7 breast 24.9% | HCC-2998 colon 22.1% | KM12 colon 20.9%
active: HCT-116 colon 8.97%

CNC(=O)c1cc(Oc2cccc3nc(NC(=O)Nc4ccc(F)cc4F)ccc23)ccn1
inactive: T-47D breast 21% | BT-549 breast 45.5% | SW-620 colon 59.7% | MCF7 breast 37.8% | HCC-2998 colon 70.2% | KM12 colon 57.7%
active: HCT-116 colon -33.1%

Cc1ccc(Nc2nc(N)nc(N)c2N=O)cc1Cl
active: T-47D breast 5.56%
inactive: BT-549 breast 98.7% | SW-620 colon 95% | MCF7 breast 36.4% | HCT-116 colon 78.2% | HCC-2998 colon 86% | KM12 colon 80.6%

CN1CCN(Cc2ccc(NC(=O)c3cncc(C#Cc4cnc(N)c5ncccc45)c3)cc2Cl)CC1
active: SW-620 colon 2.96%
inactive: T-47D breast 121% | BT-549 breast 105% | MCF7 breast 65.6% | HCT-116 colon 14.6% | HCC-2998 colon 106% | KM12 colon 23%

C[C@H]1c2ccccc2CN1CCCOc1cc2c(cc1OCC1CC1)C1(CCCC1)C(N)=N2
inactive: BT-549 breast 78% | SW-620 colon 15% | KM12 colon 49.6%
active: T-47D breast 0.245% | HCT-116 colon 7.48% | HCC-2998 colon -55.3%

O=C1NCCS(=O)(=O)/C1=C\C=C\c1cccc(C(F)(F)F)c1
inactive: T-47D breast 22.6% | BT-549 breast 20.2% | SW-620 colon 28.3% | MCF7 breast 18.2% | HCC-2998 colon 19.6% | KM12 colon 43.9%
active: HCT-116 colon -41.8%

Nc1ccc(Cl)c2c(=O)c3ccccc3[nH]c12
inactive: T-47D breast 82.6% | BT-549 breast 75.4% | SW-620 colon 86% | MCF7 breast 65% | HCT-116 colon 84.9% | HCC-2998 colon 88.6% | KM12 colon 89.7%

COc1ccc(/C=C\c2cc(OC)c(OC)c(OC)c2)cc1OCC(=O)Nc1nc2ccccc2s1
active: HCT-116 colon 5.14% | KM12 colon 5.76%
inactive: T-47D breast 18.5% | BT-549 breast 38.7% | SW-620 colon 30% | HCC-2998 colon 35.6%

Cc1ccc2c(c1)CC(O)CC1C(=O)N(CCO)CC(=O)N21 (centres undefined)
inactive: T-47D breast 93.1% | BT-549 breast 103% | SW-620 colon 106% | MCF7 breast 96.8% | HCT-116 colon 95.9% | HCC-2998 colon 104%

CO[C@]12C=C/C(=C(/C(=O)OCc3cccnc3)C(=O)CCCCCCCC[C@]3(OC)C=C/C(=C(/C(=O)OCc4cccnc4)C(=O)CCCCCCCC1)O3)O2
active: T-47D breast -17.2% | BT-549 breast -67.8% | SW-620 colon -33.3% | MCF7 breast -56.3% | HCT-116 colon -86% | HCC-2998 colon -90.6% | KM12 colon -86.5%

Cn1cc(-c2nc(-c3c[nH]c4c(Cl)nccc34)cs2)c2ccccc21
inactive: T-47D breast 87.1% | BT-549 breast 110% | SW-620 colon 99.4% | MCF7 breast 44.7% | HCT-116 colon 94.4% | HCC-2998 colon 94.5% | KM12 colon 95.9%

C#CCOc1cccc(-c2ncnc3cc(NC(=O)CCl)ccc23)c1
inactive: HCC-2998 colon 56.6% | KM12 colon 16.2%
active: T-47D breast -33.8% | BT-549 breast -27.8% | SW-620 colon -58.6% | MCF7 breast 3.63% | HCT-116 colon -74.1%

COC(=O)[C@H](C)NC(=O)[C@@H]1CCCN1C(=O)CNC(=O)[C@H](C)N
inactive: T-47D breast 97.6% | BT-549 breast 109% | SW-620 colon 105% | MCF7 breast 110% | HCT-116 colon 99.6% | HCC-2998 colon 106% | KM12 colon 104%

COc1ccc2c(c1)c(-c1nc(-c3cn(C)c4ccncc34)cs1)cn2C
active: SW-620 colon -77.5% | MCF7 breast -55.7% | HCT-116 colon -88.6% | HCC-2998 colon -54.1% | KM12 colon -53.1%
inactive: T-47D breast 95.7% | BT-549 breast 91.2%

CNC1=C([N+](=O)[O-])C(c2ccc(OC)cc2)C(C#N)=C(c2ccc[nH]2)O1 (centres undefined)
inactive: T-47D breast 100% | BT-549 breast 101% | SW-620 colon 104% | MCF7 breast 86.4% | HCT-116 colon 99% | HCC-2998 colon 100% | KM12 colon 114%

O=C(c1ccccc1)[C@@H](c1ccccc1)[C@]1(O)C(=O)Nc2ccccc21
inactive: T-47D breast 85.2% | BT-549 breast 95% | SW-620 colon 100% | MCF7 breast 92.4% | HCT-116 colon 96.6% | HCC-2998 colon 104% | KM12 colon 85.5%

COc1cc(C(=O)n2nc(NCCCc3ccccc3)c3cc(N)ccc32)cc(OC)c1OC
inactive: T-47D breast 66% | BT-549 breast 97.1% | SW-620 colon 112% | MCF7 breast 89.3% | HCT-116 colon 90.1% | HCC-2998 colon 105% | KM12 colon 88.5%

COc1ccc(-c2nc3cc(C(=O)NC4CCCCC4)ccc3n2C2CCCCC2)cc1
inactive: T-47D breast 87.6% | BT-549 breast 94.9% | SW-620 colon 101% | MCF7 breast 85.2% | HCT-116 colon 87.1% | HCC-2998 colon 91.8% | KM12 colon 68.6%

C#CCOc1cc(/C=N/Nc2nc(-c3ccc(OC)cc3)cs2)ccc1O
inactive: T-47D breast 61.2% | BT-549 breast 84.5% | SW-620 colon 94.8% | MCF7 breast 68.9% | HCT-116 colon 76.5% | HCC-2998 colon 92.4% | KM12 colon 88.6%

Nc1nc(Nc2ccc([N+](=O)[O-])cc2O)nc(C(Cl)(Cl)Cl)n1
inactive: T-47D breast 73.6% | BT-549 breast 66.8% | SW-620 colon 54.2% | MCF7 breast 59.5% | HCT-116 colon 70.6% | HCC-2998 colon 108% | KM12 colon 49.8%

CN(C)CC1C(=O)O[C@H]2[C@H]1CC/C(COC(=O)NCc1ccc(Cn3c(=O)sn(CCCI)c3=O)cc1)=C\CC[C@@]1(C)O[C@@H]21 (some centres undefined)
active: T-47D breast -55.5% | SW-620 colon -74.9% | MCF7 breast -55.4% | HCT-116 colon -73.2%
inactive: BT-549 breast 50.1% | HCC-2998 colon 41% | KM12 colon 105%

Oc1ccc(C2OCCO2)c2cccnc12
active: MCF7 breast 7.84% | HCT-116 colon 8.85%
inactive: T-47D breast 26.2% | BT-549 breast 64.2% | SW-620 colon 22.3% | HCC-2998 colon 96.6% | KM12 colon 72.4%

C=C(C)[C@@H]1CC[C@]2(COCCCNCCCN)CC[C@]3(C)[C@H](CC[C@@H]4[C@@]5(C)CC[C@H](OCCCN)C(C)(C)[C@@H]5CC[C@]43C)[C@@H]12
active: T-47D breast -65.2% | SW-620 colon -80.8% | MCF7 breast -77.9% | HCT-116 colon -82.5% | HCC-2998 colon -24.8% | KM12 colon -89.8%
inactive: BT-549 breast 99.6%

O=C(/C=C/c1ccc(Cl)cc1)c1ccc(-n2cc(CN3CCN(c4cc5c(cc4F)c(=O)c(C(=O)O)cn5C4CC4)CC3)nn2)cc1
inactive: T-47D breast 93.4% | BT-549 breast 90% | SW-620 colon 81.7% | MCF7 breast 51.2% | HCC-2998 colon 90.7% | KM12 colon 86.4%
active: HCT-116 colon 2.68%

Cc1ccc(C2(C)NC(=O)N(CC(=O)Nc3cccc(C)c3)C2=O)cc1 (centres undefined)
inactive: T-47D breast 94.4% | BT-549 breast 90.9% | SW-620 colon 106% | MCF7 breast 91.2% | HCT-116 colon 96.1% | HCC-2998 colon 102%

COc1ccc(-n2c(=O)n(-c3ccc(-c4nc5ccc(F)cc5s4)cc3)c(=O)c3cccnc32)cc1
inactive: T-47D breast 73.5% | BT-549 breast 99.7% | SW-620 colon 106% | MCF7 breast 92.2% | HCT-116 colon 91.5% | HCC-2998 colon 91.4%

N#CC1=C(N)Oc2c(ccc3cccnc23)C1c1ccccc1 (centres undefined)
inactive: T-47D breast 50.4% | BT-549 breast 51.8% | SW-620 colon 29% | MCF7 breast 24.6% | HCT-116 colon 22.2% | HCC-2998 colon 50.4% | KM12 colon 25.2%

CC(=O)O[C@H]1C[C@@]2(C)[C@@H](C[C@@H](O)[C@H]3[C@@]4(C)CC[C@H](N5CCCC5)[C@@H](C)[C@@H]4CC[C@@]32C)/C1=C(\CCC=C(C)C)C(=O)O
inactive: T-47D breast 103% | BT-549 breast 101% | SW-620 colon 96.2% | MCF7 breast 90.7% | HCT-116 colon 99.9% | HCC-2998 colon 104% | KM12 colon 102%

N#C/C(=C/C=C/c1ccccc1)S(=O)c1ccccc1 (centres undefined)
active: T-47D breast -20.1% | BT-549 breast -77.9% | SW-620 colon -40.4% | MCF7 breast -40.2% | HCT-116 colon -89.6% | HCC-2998 colon -88.9% | KM12 colon -42.4%

O=C1c2c(c3c4cccnc4[nH]c3c3ccc4ccccc4c23)C(=O)N1O
inactive: T-47D breast 40.7% | BT-549 breast 45% | SW-620 colon 21.2% | MCF7 breast 20.8% | HCT-116 colon 26.5% | HCC-2998 colon 77.2%

Cc1ccc(-c2nn(CC(=O)N3CCOCC3)c(N)c2C#N)cc1
inactive: T-47D breast 105% | BT-549 breast 98.7% | SW-620 colon 104% | MCF7 breast 92.5% | HCT-116 colon 101% | HCC-2998 colon 102% | KM12 colon 108%

O=C(N/N=C/c1ccccc1Cl)c1ccccc1Nc1ccnc(C(F)(F)F)c1
active: T-47D breast -14.3% | MCF7 breast 9.9% | HCC-2998 colon -20.7%
inactive: BT-549 breast 15.7% | SW-620 colon 16.6% | HCT-116 colon 13.3%

N=C(N)c1ccc(-c2ccc(-c3ccc(Cl)cc3Cl)s2)nc1
inactive: T-47D breast 81.2% | BT-549 breast 105%
active: SW-620 colon -63.6% | MCF7 breast -30.5% | HCT-116 colon -69.5% | HCC-2998 colon -33%

Source: PubChem BioAssay (NCI)
